The list is not random: actives were taken first. Their share in the collection is about 3.8%.
HSF1 activator – HSF-1 activators, primary screen, NIH3T3-HGL cells, MG132 stress, luminescence, single point; NIH3T3-HGL HSF-1 luciferase reporter, 8 h; 100% = twice DMSO control signal; activation, % at 9 µM; 300,000 tested, 1.7% active;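 active = mean replicate activation of at least 50% with a set share of replicates each reaching 50%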;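 also: 0% = median of the neutral control wells and 100% = twice that signal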
NALP1 inh – NALP1 inflammasome inhibitors in reconstituted yeast, colorimetric, S. cerevisiae, triplicate retest | 280,000 tested, 0.61% active | AID 2071, 2009 | S. cerevisiae NALP1/ASC/caspase-1 growth, X-gal OD620, 72 h | inhibition, % at 10 µM; in the data active = inhibition mostly above about 24%, no sharp cut-off; inactive = mostly below about 32%
Hsp70 act – Hsp70 transcriptional activators, primary screen, cell-based, HeLa, Hsp70 promoter luciferase, luminescence, 10 µM; 200,000 tested, 0.04% active; activation, % at 10 µM; HeLa Hsp70 promoter luciferase reporter; scaled: vehicle 0, proteasome-inhibitor control 100%;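 active = activation above the mean across all tested compounds plus 3 SD, cutoff set per campaign, cut at about 5.5% in these data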;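 also: 100% = MG132 at 30 µM as the positive control and 0% = DMSO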
HSP90 inh – HSP90 inhibitors, primary screen, cell lysate, luminescence. inhibition, % at 5.6 µM. AID 1789, 2009. Rabbit reticulocyte lysate, luciferase refolding luminescence, 3 h. 290,000 tested, 0.91% active. Heat shock protein HSP 90 (rabbit reticulocyte lysate; luciferase refolding);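 active = inhibition above the screen-wide mean plus 3 SD, computed separately per campaign, cut at about 16% in these data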;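 also: 0% = DMSO wells and 100% = 60 µM geldanamycin wells; inhibitors lower the luminescence because luciferase stays unfolded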
pCIP destab – p/CIP-EGFP fusion destabilizers, primary screen, fluorescence, F442A cells | Q05BA5 | 16 h | decrease of EGFP signal, % at 10 µM | 290,000 tested, 0.01% active;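 active = EGFP signal decrease of at least 30% at 10 µM or well 3 SD below plate mean, unless failing retest; inactive = the rest, including hits failing retest or dose response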
Target sequence (Q05BA5 1-1403): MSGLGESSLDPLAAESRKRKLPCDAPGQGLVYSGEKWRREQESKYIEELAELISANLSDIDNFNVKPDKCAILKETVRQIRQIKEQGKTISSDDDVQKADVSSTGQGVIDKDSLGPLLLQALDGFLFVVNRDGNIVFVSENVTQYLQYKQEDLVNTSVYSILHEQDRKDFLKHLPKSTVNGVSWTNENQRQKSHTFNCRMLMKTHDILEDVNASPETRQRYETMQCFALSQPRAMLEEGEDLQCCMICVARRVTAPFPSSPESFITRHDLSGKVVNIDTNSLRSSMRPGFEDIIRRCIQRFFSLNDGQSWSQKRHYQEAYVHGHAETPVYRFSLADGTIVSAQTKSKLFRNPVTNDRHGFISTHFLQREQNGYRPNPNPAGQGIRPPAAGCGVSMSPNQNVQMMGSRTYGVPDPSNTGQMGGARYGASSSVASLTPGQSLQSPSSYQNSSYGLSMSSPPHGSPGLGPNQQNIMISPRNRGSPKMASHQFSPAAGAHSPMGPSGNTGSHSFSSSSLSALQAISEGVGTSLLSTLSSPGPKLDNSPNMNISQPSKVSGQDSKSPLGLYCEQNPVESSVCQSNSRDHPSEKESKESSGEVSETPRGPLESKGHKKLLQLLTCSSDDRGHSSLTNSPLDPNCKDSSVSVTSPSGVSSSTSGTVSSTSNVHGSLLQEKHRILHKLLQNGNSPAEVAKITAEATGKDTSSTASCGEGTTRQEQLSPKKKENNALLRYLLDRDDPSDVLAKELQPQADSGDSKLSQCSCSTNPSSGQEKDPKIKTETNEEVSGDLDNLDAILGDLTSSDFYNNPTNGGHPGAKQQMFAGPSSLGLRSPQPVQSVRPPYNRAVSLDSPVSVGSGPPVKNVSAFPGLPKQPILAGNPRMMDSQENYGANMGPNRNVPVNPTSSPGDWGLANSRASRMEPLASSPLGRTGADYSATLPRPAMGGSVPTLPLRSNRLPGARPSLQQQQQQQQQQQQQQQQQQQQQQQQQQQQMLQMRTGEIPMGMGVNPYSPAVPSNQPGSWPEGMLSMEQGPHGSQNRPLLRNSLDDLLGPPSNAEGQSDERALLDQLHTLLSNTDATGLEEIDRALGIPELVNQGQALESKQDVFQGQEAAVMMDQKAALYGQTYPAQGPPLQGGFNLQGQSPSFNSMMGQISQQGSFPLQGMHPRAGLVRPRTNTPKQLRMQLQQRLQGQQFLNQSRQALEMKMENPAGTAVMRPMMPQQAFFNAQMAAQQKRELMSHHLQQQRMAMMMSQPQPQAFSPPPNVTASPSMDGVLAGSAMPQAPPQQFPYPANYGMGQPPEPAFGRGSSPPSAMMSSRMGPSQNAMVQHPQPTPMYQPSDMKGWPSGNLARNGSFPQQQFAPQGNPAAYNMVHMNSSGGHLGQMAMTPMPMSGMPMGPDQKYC
HSF1 inhib – HSF1 inhibitors in luciferase reporter cells, primary screen, cell-based, NIH3T3, luminescence. AID 2098, 2009. activity change, negative = inhibition, % at 7.5 µM (by protocol). 300,000 tested, 0.77% active. NIH3T3-HGL HSE-luciferase, MG132-induced, luminescence 8 h; stronger effect = lower value;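 active = more than half of replicate wells show activity change below -50%, luminescence cut by over half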;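 also: luciferase reports HSF-1 transcriptional activity via heat shock element; 0% = median of DMSO wells and -100% = zero luminescence signal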
* = called active by the depositor.

Screening N#Cc1ccccc1S(=O)(=O)N1CCN(C(=O)CN2C(=O)NC3(CCCC3)C2=O)CC1 returned HSF1 activator -9.5 and HSF1 inhib 5.3.
Screening COc1ccc(S(=O)(=O)Nc2nc3ccccc3s2)cc1 returned HSF1 activator 5.9, NALP1 inh 38.4, Hsp70 act -0.6, HSP90 inh -1.6, pCIP destab -0.3 and HSF1 inhib -2.0.
Cc1nc(-c2ccccc2)sc1C(=O)O was read as HSF1 activator 8.6, NALP1 inh -4.5, Hsp70 act -0.1, HSP90 inh 2.2, pCIP destab -6.7 and HSF1 inhib 5.9.
Screening Cc1ccc(-n2nc(C(=O)NCc3ccc(C)o3)c3c4ccccc4n(C)c3c2=O)cc1 returned HSF1 activator 4.3, NALP1 inh 38.5*, Hsp70 act -0.2, HSP90 inh 5.0, pCIP destab -19.1 and HSF1 inhib 4.9.
`O=C(Nc1ccc(NC(=O)C23CC4CC(CC(C4)C2)C3)cc1)c1cc(F)c(F)cc1Cl` gave HSF1 activator -11.2, NALP1 inh 14.7, Hsp70 act 0.3, HSP90 inh 2.0, pCIP destab 4.7 and HSF1 inhib -1.6.
For Cn1c(=O)c2cn(-c3ccc4c(c3)OCCO4)cc2n(C)c1=O the results were HSF1 activator -72.8, NALP1 inh 2.7, Hsp70 act 0.2, HSP90 inh -0.5, pCIP destab -12.3 and HSF1 inhib -66.8*.
Screening COC(=O)c1sccc1NC(=O)/C=C/c1ccc(Cl)cc1 returned HSF1 activator 75.7*, NALP1 inh 24.2, Hsp70 act -0.2, HSP90 inh 3.2, pCIP destab -6.3 and HSF1 inhib 29.2.
For Cc1cc(=O)oc2c(C)c(OC(C)C(=O)NCC(O)c3ccccc3)ccc12 (stereo not drawn) the results were HSF1 activator 51.3*, NALP1 inh 17.0, HSP90 inh -2.5, pCIP destab -0.6 and HSF1 inhib 15.2.
For Cc1ccc(C(NC(=O)NCCCN2CCOCC2)=C(Cl)Cl)cc1F the results were HSF1 activator 68.7*, NALP1 inh -3.4, Hsp70 act -0.5, HSP90 inh 1.5, pCIP destab -5.2 and HSF1 inhib 30.9.
Screening CCCCC(=O)Nc1cnc(NC(=O)c2ccco2)cc1C returned HSF1 activator 26.3, NALP1 inh 10.8, HSP90 inh -3.5, pCIP destab -1.2 and HSF1 inhib 10.8.
For CCN(C(=O)c1ccc2c(SCC(=O)O)c3c(nc2c1)CCC3)c1cc(Cl)ccc1OC the results were HSF1 activator -79.3, NALP1 inh -1.3, HSP90 inh -1.7, pCIP destab -8.8 and HSF1 inhib -72.8*.
Screening O=C(N/N=C/c1sc2ccccc2c1O)c1ccccc1 returned HSF1 activator 270.4*, NALP1 inh 29.0, Hsp70 act -0.2, HSP90 inh 5.0, pCIP destab 7.7 and HSF1 inhib 197.3.
Cc1ccc(CSc2nnc(-c3ccc4c(c3)OCO4)o2)cc1 was read as HSF1 activator 11.7, NALP1 inh 11.1, Hsp70 act -0.6, HSP90 inh 3.5, pCIP destab -7.7 and HSF1 inhib -1.7.
`Cc1ccc(S(=O)(=O)Nc2ccc(Br)cc2C(NCC(=O)O)c2ccccc2)cc1` (stereo not drawn) gave HSF1 activator 12.0, NALP1 inh 1.2, Hsp70 act -0.3, HSP90 inh -3.6, pCIP destab -8.9 and HSF1 inhib 7.3.
Screening CN1CCN(C(=O)C2CCC(=O)N(Cc3cccc(C(F)(F)F)c3)C2)CC1 (stereo not drawn) returned HSF1 activator -0.2, NALP1 inh 31.9*, HSP90 inh -0.7, pCIP destab -16.1 and HSF1 inhib -1.0.
For OCC1CCCN(C(=S)Nc2ccc(Nc3ccccc3)cc2)C1 (stereo not drawn) the results were HSF1 activator 74.2*, NALP1 inh -13.6, Hsp70 act 0.5, HSP90 inh -0.1, pCIP destab -5.2 and HSF1 inhib 33.6.
Screening O=C(CCN1C(=O)c2ccccc2S1(=O)=O)N1CCN(c2cccc(Cl)c2)CC1 returned HSF1 activator 9.4 and HSF1 inhib 2.5.
`Cc1oc(-c2ccccc2F)nc1CS(=O)(=O)CC(=O)NCCCN1CC(C)CC(C)C1` (stereo not drawn) gave HSF1 activator -1.7, NALP1 inh 13.9, HSP90 inh 0.4, pCIP destab -1.0 and HSF1 inhib 5.2.
For COc1cccc(OCc2cc(C(=O)NCc3ccc4c(c3)OCO4)no2)c1 the results were HSF1 activator 16.9, NALP1 inh 14.4, HSP90 inh 0.3, pCIP destab -1.3 and HSF1 inhib 16.9.
For O=C(/C=C/c1ccc(Br)cc1)NC(=S)N1CCOCC1 the results were HSF1 activator 18.7, NALP1 inh -4.4, Hsp70 act -0.4, HSP90 inh -1.3, pCIP destab -11.6 and HSF1 inhib -3.4.
Screening CCn1c(Cc2ccccc2)nnc1SCC(=O)N1CCCC1=O returned HSF1 activator 14.4, NALP1 inh -4.5, HSP90 inh -1.6, pCIP destab -2.1 and HSF1 inhib -4.7.
`COCCn1c(SCc2ccc(C(=O)OC)o2)nc2ccccc2c1=O` gave NALP1 inh 28.6, Hsp70 act -0.1, HSP90 inh 1.5 and pCIP destab 1.5.
`Cc1ccc(S(=O)(=O)n2ccc(=O)[nH]2)cc1` gave HSF1 activator -76.1, NALP1 inh 0.0, Hsp70 act -0.2, HSP90 inh 7.0, pCIP destab 3.4 and HSF1 inhib -68.3*.
Screening COc1ccc(-n2c(C)cc(C(=O)CCl)c2C)cc1 returned HSF1 activator 4.7, NALP1 inh 42.2*, Hsp70 act -0.3, HSP90 inh 4.4, pCIP destab -13.1 and HSF1 inhib -4.6.
`c1ccc(-c2nc3ccccc3[nH]2)cc1` gave HSF1 activator -65.8, NALP1 inh 5.3, HSP90 inh -3.9, pCIP destab -5.5 and HSF1 inhib -60.7*.
For COc1cccc(CNC(=O)C2Cc3cc(S(=O)(=O)N4CCCC4)ccc3N2C(C)=O)c1OC (stereo not drawn) the results were HSF1 activator 14.4, NALP1 inh 11.0, HSP90 inh -2.6, pCIP destab 2.2 and HSF1 inhib 8.2.
`O=C(CC(Nc1ccc(F)cc1)C(=O)O)c1ccccc1` (stereo not drawn) gave HSF1 activator 56.4*, NALP1 inh 12.8, Hsp70 act 0.6, HSP90 inh -0.8, pCIP destab -9.4 and HSF1 inhib 34.2.
